NPSR antagonist – qHTS Assay for Antagonists of the Neuropeptide S Receptor: cAMP Signal Transduction | Q6W5P4 | CHO-NPSR cells, cAMP TR-FRET, antagonist mode | Potency, µM (doses to about 38.3 µM), without a hit: at the top dose activity change, negative = inhibition, actives largely listed as inhibitors | hit rate 1% among 220,000; also: nearly all actives have a fitted effect of over 50% in size
Target sequence (Q6W5P4 whole entry, looked up): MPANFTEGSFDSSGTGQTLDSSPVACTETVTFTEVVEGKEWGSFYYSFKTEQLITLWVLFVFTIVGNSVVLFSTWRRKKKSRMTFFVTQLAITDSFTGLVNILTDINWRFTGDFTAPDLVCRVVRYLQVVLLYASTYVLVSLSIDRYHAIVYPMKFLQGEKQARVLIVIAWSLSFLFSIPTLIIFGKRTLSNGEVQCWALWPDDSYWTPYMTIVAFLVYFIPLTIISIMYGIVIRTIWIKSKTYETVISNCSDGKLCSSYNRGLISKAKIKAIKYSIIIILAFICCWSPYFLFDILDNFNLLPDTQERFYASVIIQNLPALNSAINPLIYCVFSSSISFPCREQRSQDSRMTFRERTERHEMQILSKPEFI
IMPase Li inh – qHTS Assay for Identifying the Cell-Membrane Permeable IMPase Inhibitors: Potentiation with Lithium; CHO-M1 cells, IP1 TR-FRET (IP-One), carbachol + lithium; Potency, µM (doses to about 59.4 µM), inactives show at the top dose activity, negative = IMPase inhibition, actives largely listed as inhibitors; hit rate 0.35% among 210,000;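 also: IP1 builds up when IMPase is blocked and the TR-FRET signal falls; plate controls were basal vehicle for no effect and high inhibitor control for full effect; nearly all actives have a fitted effect of over 50% in size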
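CHO cells stably expressing M1 receptor (2000/well) were cultured 16–30 h, then exposed to compounds with a small lithium addition for 30 min at 37C. IP1 was measured by TR-FRET competition; AC50 from Hill fits.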
ERK EGF inh – qHTS Assay for Inhibitors of the ERK Signaling Pathway using a Homogeneous Screening Assay; Stimulation with EGF | hit rate 0.41% among 130,000 | HEK293-V1b, EGF-stimulated phospho-ERK AlphaScreen | Potency, µM (top dose mostly 11.5 µM), without a hit: top-dose activity change, negative = inhibition, hits mostly inhibitors | AID 1454, 2008;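 also: plate controls were stimulated vehicle wells for no effect and unstimulated vehicle basal for full effect; nearly all actives have a fitted effect of over 55% in size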
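HEK293 cells stably expressing V1b receptor, serum-reduced (1% FBS) overnight, pretreated 30 min with compound, then stimulated 5 min with 25 nM EGF; phospho-ERK detected by AlphaScreen SureFire. AC50 from Hill fits, normalized to DMSO and EGF.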
Luc counter – Counterscreen for Luciferase (Kinase-Glo TM) Inhibition; Luciferin 4-monooxygenase (Photuris pensylvanica), Q27757; hit rate 0.28% among 200,000; AID 1379, 2008; Kinase-Glo luciferase, ATP luminescence, 8 min; Potency, µM (highest dose often 38.3 µM), for the others: at the top dose activity change, negative = inhibition, hits mostly inhibitors; also: nearly all actives have a fitted effect of over 60% in size
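Kinase-Glo luciferase light output from ATP and luciferin was measured with 10 uM ATP, within the enzyme's linear range. Buffer: 50 mM imidazole pH 7.2, 50 mM KCl, 7 mM MgCl2, 0.01% Tween 20, 0.05% BSA; luminescence read after 8 min at ambient temperature.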
Numbers without * were called inactive; ? = inconclusive; · = no result shown; ! = a repeat was not active; [ ] = another dose, or the depositor's remark. Most compounds without a hit are left out; they make up all but 1.1% or so of the library. Calls follow the shape of the dose curve; as a rule, active = well fitted curve in the direction sought with a large enough effect; inconclusive = small, poorly fitted or top-dose-only effect, or another doubt; inactive = no such curve, though single readings can be large; an effect the other way counts as inactive or inconclusive. Unless noted, % is scaled to controls: 0 for no effect and ±100 for the full control effect; potency is read from the fitted curve at half-maximal effect.

SMILES	NPSR antagonist	IMPase Li inh	ERK EGF inh	Luc counter
Nc1nc(Nc2ccc(Cl)cc2)nc2ccccc12	-8%[46.1 µM]	43%[38.3 µM]	·	14µM*
Oc1ccc(Nc2nc(N3CCCC3)c3ccccc3n2)cc1	-15%[46.1 µM]	24%[38.3 µM]	·	-1%
Cc1noc(C)c1-c1ccc2ncnc(Nc3ccccc3)c2c1	·	-4%	·	·
COc1cc2oc(=O)c3c(c2cc1OCC(=O)c1c(C)n(C)c2ccccc12)CCCC3	-51%	10µM*	8%	-1%
COCCCn1c(=S)[nH]c2c(sc3ccccc32)c1=O	-42%	10µM*	11%	3%
COc1cccc(CSCC(=O)O)c1	·	1%	·	-4%[7.66 µM]
O=C(Nc1ccccc1)Nc1ccc(C(=O)N2CCOCC2)cc1	-11%[46.1 µM]	-1%[38.3 µM]	·	3.2µM*
O=C(COC(=O)c1cccs1)c1ccc2c(c1)OCCO2	-41%[46.1 µM]	42%[38.3 µM]	·	2.5µM*
CN(C)c1ccc(C(c2ccc(N(C)C)cc2)c2ccc([N+](=O)[O-])cc2)cc1	53%	11%	14µM*	-3%[7.66 µM]
Cc1cc(C(=O)Nc2ccc(C)c(S(=O)(=O)N3CCOCC3)c2)c(C)o1	-5%	-1%	-7%	0%
COc1ccc(-c2cc([C@H](O)C3CCCCN3)c3ccccc3n2)cc1 (some centres undefined)	·	?	·	-25%[7.66 µM]
Cc1ccc2[nH]c(=O)c(CN(Cc3ccccc3)C(=S)NCCCN(C)C)cc2c1	8%	-4%	2%	13µM*
COc1ccccc1CN1CC2(CCN(S(C)(=O)=O)CC2)C1	·	9%	2%	-3%
Nc1ccc(N=Nc2ccccc2)c2ccccc12	4%[7.67 µM]	·	18µM*	·
COc1ccc(-c2nc(C#N)c(NCCc3ccccc3)o2)cc1	-25%[46.1 µM]	12%	28µM*	0%
Cc1ccnc(Nc2nc3ccccc3o2)n1	6%[46.1 µM]	25%[38.3 µM]	·	13µM*
COc1ccccc1-c1cncnc1NCCNC(C)=O	·	-4%	·	·
C[n+]1cc2c3c(ccc2c2ccc4cc5c(cc4c21)OCO5)OCO3	?	50%	25µM*!	0%
Oc1cccc(/C=N/c2c(-c3ccco3)nc3ccccn23)c1	10µM*	13µM*	·	?
O=C(c1cnccn1)N1CCC2(CC1)CN(Cc1ccccc1)C2	·	18%	-2%	-1%
COC(=O)C1(C(=O)OC)C/C=C\C/C=C\c2ccccc2C1C[N+](=O)[O-] (centres undefined)	·	5%	-15%	0%
Cc1ccc(C2CC(=O)Oc3ccc(O)cc32)cc1 (centres undefined)	·	-10%	·	1%[39.9 µM]
Cc1o[nH]c(=O)c1CCC(N)C(=O)O (centres undefined)	·	-8%	·	·
COc1ccc(CCn2c(SCC(=O)Nc3cc(C)on3)nc3ccsc3c2=O)cc1OC	-2%[46.1 µM]	11µM*	·	-2%
c1ccc(-c2cn3c4c(sc3n2)CCCC4)cc1	24%[46.1 µM]	37%[38.3 µM]	·	11µM*
SMILES	NPSR antagonist	IMPase Li inh	ERK EGF inh	Luc counter
CN1C=C/C(=C\c2cc[n+](C)c3ccccc23)c2ccccc21	13µM*	159%	3%	-4%
Cc1c(NC2=CC(=O)CC(C)(C)C2)ccc([N+](=O)[O-])c1C	2%	0%	-4%	-1%
O=C(O)c1c[nH]c2cc(OCc3ccccc3)ccc2c1=O	·	-2%	·	-8%[7.66 µM]
CC[C@@]1([N+](=O)[O-])C[C@H]2C=C[C@@H]1C2	·	5%	·	-3%[7.66 µM]
CN(C)c1ccc(NC(=S)c2ccccn2)cc1	-33%	0%	20µM*	13µM*
COc1ccc(C2c3ccc4ccccc4c3Oc3ncn(CCN4CCOCC4)c(=N)c32)cc1OC (centres undefined)	57%	·	-3%[57.5 µM]	·
NC(=O)c1ccccc1N/C=C/C(=O)c1ccc(F)cc1	-19%[46.1 µM]	-10%[38.3 µM]	·	7.9µM*
N=C(N)SCCON1C(=O)c2ccccc2C1=O	·	-2%	·	-3%[7.66 µM]
Cc1cc(/C=N/n2cnnc2)c(C)n1-c1ccc(OCc2ccc(Cl)cc2)cc1	10µM*	9%[38.3 µM]	·	-1%
CCOC(=O)c1sc(=NC(=O)c2ccco2)n(C)c1C	-5%	2%	1%	-4%
CC1=CS/C(=C(/C#N)C(=O)NCc2ccco2)N1c1ccccc1	-10%[46.1 µM]	-2%[38.3 µM]	·	-4%
Cc1cc(-c2ccccc2)nc(-c2ccccc2)c1C	17%	19%	-2%	13µM*
COc1cc2ncc(-c3ccccc3)nc2cc1OC	·	8%	·	·
CC[C@@H]1OC(=O)[C@H](C)[C@H](O[C@@H]2C[C@](C)(OC)[C@H](O)[C@H](C)O2)[C@H](C)[C@H](O[C@@H]2O[C@@H](C)C[C@@H](N(C)C)[C@@H]2O)[C@](C)(O)C[C@H](C)C(=NOCOCCOC)[C@H](C)[C@H](O)[C@]1(C)O	·	-5%	1%[25.7 µM]	1%[17.1 µM]
COc1ccc(Cc2ccccc2C(=O)O)c2ccccc12	·	9%	·	-2%[7.66 µM]
C=C(C(=O)c1ccccc1)C(c1ccccc1)C(C)C(=O)c1ccccc1 (centres undefined)	?	18%	-7%	2%
CC1=CN2C(=N)/C(=C/c3ccco3)C(=O)N=C2S1	-24%	5%	8%	-23%
CCOc1cc(/C=C\[N+](=O)[O-])ccc1OCC(=O)Nc1ccccc1C	4µM*	6%[38.3 µM]	·	0%
COc1ccc(NC(=O)CCl)cn1	-7%	·	6%[57.5 µM]	·
Nc1nc(Cl)nc2ccc(Br)cc12	5%	-19%	2%	0%
CC(=O)CSc1nc2cc3c(cc2cc1C#N)OCCO3	-26%	-27%	18%	4.5µM*
COc1ccccc1N1CCN(Cc2ccc(OC)c(OC)c2OC)CC1	5%[46.1 µM]	-6%[38.3 µM]	·	-3%
N#Cc1cccc(NC(=O)N2CCCC3(CCN(C(=O)c4cc(C(F)(F)F)cc(C(F)(F)F)c4)CC3)C2)c1	·	4%	1%	-1%
O=C(O)c1ccc(C(=O)C(=O)c2ccccc2)cc1	-18%	·	0%[57.5 µM]	·
COc1ccc(CC(=O)Nc2ccc(-c3noc(-c4ccccc4OC)n3)cc2)cc1	-13%[46.1 µM]	11µM*	·	1%
SMILES	NPSR antagonist	IMPase Li inh	ERK EGF inh	Luc counter
O=Cc1s/c(=N\S(=O)(=O)c2ccccc2)n(CCCCl)c1Cl	10µM*	25%	22µM*	-2%
Cc1cc2ncc(-c3ccccc3)nc2cc1C	·	3%	·	·
O=C(Cc1cccs1)NCCSc1c(-c2ccc(Cl)cc2)[nH]c2ccccc12	10µM*	5%	-22%	1%
O=C(c1ccco1)N1CCC2(CCN(Cc3cc(C(F)(F)F)cc(C(F)(F)F)c3)CC2)CC1	·	18%	1%	-2%
Clc1cccc(Cl)c1/C=C/c1nc2ccccc2[nH]1	-27%[46.1 µM]	12%[38.3 µM]	·	-22%
CS(=O)(=O)c1ncc(Cl)c(C(=O)Nc2ccc3ccccc3c2)n1	10µM*	20%	-2%	-1%
CNc1ccc(O)cc1	·	49%	·	·
Cc1ccc(C(O)(C(=O)NN(C(=O)c2ccccc2)c2ccccc2)c2ccc(C)cc2)cc1	-29%	14%	-6%	2%
O=C(O)c1cc(-c2ccc3c(c2)OCO3)nc2ccc(Br)cc12	6.3µM*	11µM*	-11%[57.5 µM]	-1%

Screening results from PubChem.
